Consider 39 compounds from PubChem BioAssay (EPA / NIEHS).

Where a structure was tested more than once in an assay, its records may differ in their call. The source made the active and inactive calls. Rule for the calls: active = hit-call score of the fitted dose curve at least 0.9, where 1 is the maximum; inactive = score below 0.9.

Read-out in the assay: Glutathione S-transferase M3 (GSTM3), GSTM3 (gene 2947)
The experiment in a line: LTEA_HepaRG_GSTM3: Life Technologies and Expression Analysis (LTEA) Assay for Glutathione S-transferase M3 (GSTM3) using HepaRG (AID 2283501). Particulars: mRNA level, 48 h; actives raise or lower the signal. Here is the method: LTEA_HepaRG is a cell based, multiplexed-readout assay that uses HepaRG, a human liver cell line, with measurements taken at 48 hours after chemical dosing on a 96-well plate.LTEA_HepaRG_GSTM3 is one of 102 assay component(s) measured in the LTEA HepaRG cell culture assay. It is a marker of Oxidative Stress.Data from the assay component LTEA_HepaRG_GSTM3 was analyzed into 1 endpoint. This assay endpoint, LTEA_HepaRG_GSTM3, was analyzed with bidirectional fitting relative to DMSO as the negative control and baseline of activity. Using a type of inducible reporter, measures of mRNA induction for gain or loss-of-signal activity can be used to understand regulation of transcription factor activity. To generalize the intended target to other relatable targets, this assay endpoint is annotated to the transferase intended target family, where the subfamily is alkyl and aryl transferase.
A total of 1060 chemcials from the ToxCast library were tested in eight-point concentration-response experiments. Cell culture and cytotoxicity assays were conducted at Thermo Fisher Scientific's Custom Services facility (Madison, WI). A single lot of human HepaRG cells (Thermo Fisher Scientific, Frederick, MD) was used for the cell culture experiments. 96-well format collagen type I coated plates of human HepaRG cells were prepared using established methods. Briefly, cryopreserved HepaRG cells were thawed, plated at a density of approximately 100,000 cells/well in HepaRG Thaw, Plate, and General Purpose media (HPRG770, Thermo Fisher Scientific), and incubated for 48 hours. 0.5% DMSO was selected as vehicle control to balance the requisite need of DMSO in HepaRG cultures to maintain differentiation (for example, baseline metabolism, proportions of hepatocytes vs. cholangiocytes), while enabling further hepatic receptor pathway activation (for example, PXR and CAR) in response to chemical exposure. 48 hours after plating, the culture medium was replaced with HepaRG Serum-Free Incudtion Media. Cells were exposed to each test chemical in duplicate and maintained in CO2 incubators for another 48 hours. Chemical plates were thawed to room temperature and 200x concentrations of treatment groups were prepared. 8-point conentration-reponse curves were made with the highest exposure at 100 uM, followed by half-log dilutions, all in 0.5% DMSO. Each test plate contained variouse controls, induction positive controls (1mM phenobarbital), cytotoxicity positive controls ([…] aflatoxin B1), vehicle controls (0.5% DMSO), and total lysis controls (0.5% DMSO). Cell morphology images were taken using an Essen IncuCyte FLR automated microscope, with six 96-well plates imaged in about 24 minutes. Images were captured and exported and JPEG files. Spent culture media was transfered to black-well plates for the LDH assay, and remaining media was sorted at -80 C for later use. Cells were treated with RLT buffer and frozen until shipped for gene expression analysis. Total RNA was isolated from the cell suspension in 75 uL of Buffer RLT (Qiagen, Germantown, MD 20874) by Quintiles/Expression Analysis (Durham, NC) using a custom isolation procedure. Total RNA from each plate well was transferred to a preamplification plate. Fluidigm's 96.96 Dynamic ArrayTM (Fluidigm, Amsterdam, the Netherlands) technology was used for gene expression analyses by quantitative reverse transcription polymerase chain reaction (qRT-PCR, performed by Quintiles/Expression Analysis, Durham, NC)89. Standard TaqManTM Assays (Applied Biosystems/ThermoFisher Scientific, Foster City, CA) were used to assess the expression of 93 genes selected based on their selectivity and sensitivity to important hepatic receptors known to be modulated by environmental chemicals; importance in human hepatocyte functionality; and hepatotoxicity. […]
For `CCOC(=O)C(C)Oc1ccc(Oc2nc3ccc(Cl)cc3o2)cc1` (stereo not given), the call was inactive.

As for `COC(=O)c1ccc(I)cc1S(=O)(=O)NC(=O)Nc1nc(C)nc(OC)n1`, the outcome was inactive. For `S=C(S)NCCNC(=S)S.[Mn+2].[S-]C([S-])=NCCN=C([S-])[S-].[Zn+2]`, the AC50 was 827 nM (active) and the compound was classed as inactive.

For the compound `O=C(O)C1(C(=O)Nc2ccc(Cl)cc2Cl)CC1`, the compound was classed as inactive. Still for that read-out and setting: the same measure for `CCOC(=O)NCCOc1ccc(Oc2ccccc2)cc1`: “inactive”.

With `CCCCC(CC)CN1C(=O)C2C3C=CC(C3)C2C1=O` (stereo not given), the compound was called inactive. As to `O=C(Nc1ccc([N+](=O)[O-])cc1Cl)c1cc(Cl)ccc1O`, the AC50 is 25000 nM (active). Regarding `CCCCC(CC)COC(=O)c1ccccc1C(=O)O` (stereo not given), the compound was classed as inactive.

Regarding `CCCN(CCC)c1c([N+](=O)[O-])cc(C(F)(F)F)c(N)c1[N+](=O)[O-]`, the compound was called inactive. The same measure, in the same setting: the same measure for `CN(C)C(=O)Nc1ccc(Cl)c(Cl)c1`: “inactive”; for `CCN(CC)C(=O)c1cccc(C)c1`: “inactive”; for `COCCO`: “inactive”. In the case of `Cc1nn(C)c(Oc2ccccc2)c1C=NOCc1ccc(C(=O)OC(C)(C)C)cc1`, the AC50 is 3000 nM (active). Consider `c1ccc(Nc2ccccc2)cc1`, for which the compound was called inactive. Still for that read-out and setting: the same measure for `O=C(O)c1ccccc1`: “inactive”; for `c1ccc2[nH]c(-c3cscn3)nc2c1`: “inactive”. Still for that read-out and setting: the same measure for `C#C[C@]1(O)CC[C@H]2[C@@H]3CCC4=CC(=O)CC[C@@H]4[C@H]3CC[C@@]21CC`: “inactive”. Still for that read-out and setting: the same measure for `CCCCCCC(C)OC(=O)COc1nc(F)c(Cl)c(N)c1Cl` (stereo not given): “inactive”. For `CC(=O)[C@H]1CC[C@H]2[C@@H]3CCC4=CC(=O)CC[C@]4(C)[C@H]3CC[C@]12C`, the AC50 was 93100 nM (active). As to `CCOC(=O)c1ccc(O)cc1`, the outcome was inactive. The same measure, in the same setting: the same measure for `CCCCCOC(=O)COc1cc(N2C(=O)C3=C(CCCC3)C2=O)c(F)cc1Cl`: “inactive”. For `N[C@@H](Cc1cc(I)c(Oc2ccc(O)c(I)c2)c(I)c1)C(=O)O`, the AC50 was 613 nM (active). On to `O=C(c1ccc(O)cc1O)c1ccc(O)cc1O`, for which the compound was called inactive. Still for that read-out and setting: the same measure for `CCSC(=O)N(CC(C)C)CC(C)C`: “inactive”; for `COC(=O)c1ccccc1C(=O)O`: “inactive”. Still for that read-out and setting: the same measure for `Oc1ccc(C(c2ccc(O)cc2)C(Cl)(Cl)Cl)cc1`: “inactive”. On the same count and under the same terms, the same measure for `CC(C)CCCCCCc1ccc(O)cc1`: “inactive”. For the compound `O=C(c1ccccc1)C1CCCCC1`, the outcome was inactive.

Consider `CCCOC(=O)NCCCN(C)C`, for which the compound was classed as inactive.

Consider `COc1c(Cl)ccc(Cl)c1C(=O)O`, for which the call was inactive. Turning to `CCNc1nc(N)nc(Cl)n1`, the result was inactive. Same read-out and setting: the same measure for `CSC(=O)c1cccc2nnsc12`: “inactive”; for `CCCCOC(=O)C(C)Oc1ccc(Oc2ccc(C(F)(F)F)cn2)cc1` (stereo not given): “inactive”.

In the case of `CCCN(CCC)C(=O)SCC`, the compound was called inactive. Same read-out and setting: the same measure for `CCOC(=O)COc1cc(-n2ncc(C(F)(F)F)c(C)c2=O)c(F)cc1Cl`: “inactive”; for `CCOC(=O)C(C)Oc1ccc(Oc2cnc3cc(Cl)ccc3n2)cc1` (stereo not given): “inactive”; for `C[C@]12C[C@H](O)[C@H]3[C@@H](CCC4=CC(=O)CC[C@@]43C)[C@@H]1CC[C@@H]2C(=O)CO`: “inactive”.

For the compound `CC(=O)S[C@@H]1CC2=CC(=O)CC[C@]2(C)[C@H]2CC[C@@]3(C)[C@@H](CC[C@@]34CCC(=O)O4)[C@H]12`, the call was inactive.

With `CCCOC(=O)c1ccc(C(=O)OCCC)nc1`, the call was inactive.
